Screening results deposited in PubChem BioAssay by National Center for Advancing Translational Sciences (NCATS).
Only some compounds are listed: those with a hit (about 4% of all), similar ones and a draw of the others.
D1 antag = blocks dopamine activation of the human D1 receptor; activity change, negative = inhibition, % at 10 µM; 360,000 tested, 3.2% active; AID 504652; HEK293 TREx D1 cells, calcium flux, dopamine EC80; hits give low values; P21728; in the data active = activity change below about -30%; also: % is scaled to controls: 0 for no effect and ±100 for the full control effect
Target sequence (P21728 whole entry, looked up): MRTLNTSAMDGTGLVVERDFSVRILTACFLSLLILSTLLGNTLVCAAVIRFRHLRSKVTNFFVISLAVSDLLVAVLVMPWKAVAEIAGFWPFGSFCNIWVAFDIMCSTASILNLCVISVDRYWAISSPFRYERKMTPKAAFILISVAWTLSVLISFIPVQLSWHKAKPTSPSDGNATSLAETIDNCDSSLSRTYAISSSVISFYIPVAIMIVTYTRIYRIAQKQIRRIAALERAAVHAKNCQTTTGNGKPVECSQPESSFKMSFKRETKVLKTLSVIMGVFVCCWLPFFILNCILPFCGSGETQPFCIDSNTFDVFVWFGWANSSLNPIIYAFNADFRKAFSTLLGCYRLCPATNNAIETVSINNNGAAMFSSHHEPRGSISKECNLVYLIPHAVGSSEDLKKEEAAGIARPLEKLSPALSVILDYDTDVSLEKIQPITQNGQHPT
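Tetracycline-induced HEK293 Trex D1 cells, force-coupled to calcium, dye-loaded; compounds added and read 180 s, then EC80 dopamine added and calcium flux tracked kinetically another 180 s.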
TRHR enhancer = allosterically enhances the human TRH receptor; TRHR cells, fluo-8 calcium fluorescence, EC20 TRH enhancement; P34981; enhancement, % at 2 µM; AID 493056; 360,000 tested, 0.66% active; in the data active = enhancement above about 30%; also: 0% is about no effect
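TRHR-expressing cells loaded with fluo-8 calcium dye were read kinetically (ex 480/em 530) during compound addition, then stimulated with an EC20 of TRH (10 nM final). Enhancement of the Gq-mediated intracellular calcium response was scored.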
D1 potentiator = enhances dopamine response at the human D1 receptor | P21728 | HEK293 TREx D1 cells, calcium flux, dopamine EC20 potentiation | potentiation, % at 10 µM | 360,000 tested, 0.036% active | AID 504651; in the data active = potentiation above about 30%; also: 0% is about no effect
D1 ag = human D1 receptor agonism. 360,000 tested, 1% active. HEK293 T-REx D1 cells, calcium flux, agonist mode. AID 504660. activation, % at 2 µM; also: 0% is about no effect
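Inducible HEK293 T-REx D1 cells, force-coupled to calcium signalling, were plated at 4000 cells/well with tetracycline and held overnight at 30 C. After no-wash calcium dye loading, compound-evoked calcium rise over 180 s flagged agonists.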
Glioma ERSR ind = inducers of ER stress response in human glioma cells; U87-MG GRP78 promoter luciferase reporter, 16 h; Potency, µM, for the others: top-dose activation, usual class: activators; 420,000 tested, 0.02% active; AID 602332; active = well fitted activation curve with a large enough effect; inconclusive = small, poorly fitted or top-dose-only effect; inactive = no such curve, though single readings can be large or run the other way; also: potency is read from the fitted curve at half-maximal effect; series mostly up to about 76 µM; % of control where 0% means no effect; nearly all actives have a fitted effect of over 35% in size
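ERSR induction read as luciferase luminescence (Bright-Glo, 10 min at room temperature) in stably transfected human U87-MG glioma cells exposed to compounds for 16 h, using GRP78 as sensor.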
TRHR ag = TRH receptor (human) agonism; TRHR cells, calcium flux fluo-8, FDSS agonist mode; activation, % at 2 µM; AID 493084; P34981; 360,000 tested, 0.18% active; also: 0% is about no effect
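In this calcium-flux screen, cells bearing human TRHR are dye-loaded with fluo-8, baselined for 10 cycles, then exposed to library compounds; positive kinetic calcium responses during the agonist phase mark hits, with TRH as control.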
An asterisk follows results filed as active; ? = inconclusive; . = no result shown; ! = a repeat was not active. Rule as the data show it, unless noted: active = activation above about 30%; inactive = the rest.

SMILES	D1 antag	TRHR enhancer	D1 potentiator	D1 ag	Glioma ERSR ind	TRHR ag
CCOC(=O)Cn1nnnc1CN1CCN(c2ccc(OC)cc2)CC1	-2	34*	-3	4	-1%	1
N#C/C(=C(/O)c1ccc(Br)s1)c1nc2ccccc2[nH]1	-45*	-6	-7	4	-1%	1
COc1cc(C(=O)NCCSc2c(C)[nH]c3ccccc23)cc(OC)c1OC	-4	2	1	2	-1%	0
O=C(COC(=O)Cn1nc(-c2ccccc2)oc1=O)Nc1ccc(F)cc1	-34*	5	-5	3	-5%	-1
Cc1nc2ccccc2n1CCOc1ccc([N+](=O)[O-])cc1	-40*	-3	-10	2	-6%	1
CCCC1NC(=O)c2cc3ccccc3cc2-n2c1nc1cc(F)ccc1c2=O (configuration not stated)	.	.	.	.	-7%	.
Cc1ccc(NC(=S)NCC2CCN(C(C)c3ccccc3)C2)cc1C (configuration not stated)	-63*	4	-6	10	-4%	0
C=CCN1C(=O)/C(=C/c2ccc(O)c(OC)c2)S/C1=N/c1nccs1	-3	5	7	130*	-2%	72*
COc1ccccc1C(CCNS(=O)(=O)c1ccc(C)cc1)c1ccco1 (configuration not stated)	21	10	-4	42*	-4%	0
Cc1ccc(NC2=C(Cl)C(=O)OC2OC(=O)c2ccco2)cc1C (configuration not stated)	-30*	-4	-8	8	-7%	0
CN(c1ccc(OCC(=O)OCC(=O)Nc2ccc(Br)cc2)cc1)S(=O)(=O)c1cccs1	-11	-4	-6	6	0%	1
CCCCN(C)CC(O)Cn1cc(/C=C/C(=O)c2ccc(OCC)cc2)c2ccccc21 (configuration not stated)	-56*!	-2	-3	41*	-11%	1
CCOc1ccc(NC(=S)N(CCCN2CCCC2)Cc2cccn2Cc2ccc(Cl)cc2)cc1	-48*	-8	-14	4	-2%	1
CCCNC(=O)OC[C@@H]1O[C@H](CCO/N=C(\C)CCN2CCc3nc(-c4ccccc4)c(-c4ccccc4)cc3C2)C=C[C@@H]1Oc1ccc(OC)cc1	.	.	.	.	-5%	.
O=C(C[n+]1cc(Br)cc(Br)c1)c1ccc2c(c1)CCCC2	.	.	.	.	-3%	.
O=C(c1cn(C2CCCN(Cc3cccc(Oc4ccccc4)c3)C2)nn1)N1CCCC1 (configuration not stated)	.	.	.	.	-2%	.
CCOC(=O)N1CCC2(CC1)C(C#N)=C(N)Oc1n[nH]c(CSc3ccc(C)cc3)c12	-39*	-1	-2	2	-8%	1
CC(C)NS(=O)(=O)c1ccc(Oc2ncc(C(F)(F)F)cc2Cl)cc1	-26	-2	-7	22	-4%	1
COc1ccc(CCNC(=O)CN(c2ccc(C)cc2)S(=O)(=O)c2ccc(OC)cc2)cc1	20	-6	-1	12	0%	1
Oc1ccc(COc2cccc3ccccc23)c2cccnc12	25	-2	4	2	.	1
Cc1cc(C(=O)N2CCCC(N3CCN(c4cccc(C(F)(F)F)c4)CC3)C2)n[nH]1 (configuration not stated)	-50*	4	0	3	?	0
Cc1ccc([N+](=O)[O-])cc1S(=O)(=O)N1CCn2cccc2C1c1ccc(F)c(F)c1 (configuration not stated)	.	0	-2	-1	-4%	0
CN(C)c1ccc(/C=C/C=N/Nc2nc(N3CCOCC3)nc(N3CCOCC3)n2)cc1	-35*	8	-8	-1	0%	1
COC(=O)c1ccc(C(=O)OC)c(NC(=O)CN(C)Cc2ccccc2)c1	-9	31*	-1	10	-2%	1
CS(=O)(=O)c1ccc(Cl)c(NC(=O)COC(=O)CNC(=O)c2ccccc2)c1	4	-5	-2	4	1%	0
SMILES	D1 antag	TRHR enhancer	D1 potentiator	D1 ag	Glioma ERSR ind	TRHR ag
Cc1ccc2c(C)c(C(=O)N(C)C(C)c3ccon3)oc2c1C (configuration not stated)	-39*	1	-1	2	7%	0
COC(=O)c1ccc2c(=O)n(CCCCCC(=O)N3CCN(c4ccccc4)CC3)c(=O)[nH]c2c1	-36*	-4	-6	6	-12%	0
Cc1ccccc1NC(=O)c1cccc(N2C(=O)C3C4CCC(C4)C3C2=O)c1 (configuration not stated)	-21	1	-3	3	-2%	0
COc1ccc(/C=C/C(=O)NCC2Cc3cc(Cl)cc(-c4ncccn4)c3O2)cc1 (configuration not stated)	.	.	.	.	-4%	.
ClC(Cl)(c1nnnn1-c1ccccc1)c1nnnn1-c1ccccc1	5	-2	0	4	-14%	1
COc1cc(CC(=O)Nc2ccc(Cl)c(C(F)(F)F)c2)cc(OC)c1OC	-35*	1	-3	12	-6%	2
CCCCN1CC(=O)N2[C@H]3c4cc(Br)ccc4OC[C@@H]3[C@H](C(=O)OCC)[C@]2(C)C1=O	.	-4	-4	0	-3%	-1
CCOC(=O)Cc1ccc(NC(=O)Nc2cccc(OCc3cc(=O)n4cc(C)ccc4n3)c2)cc1	7	-2	0	1	-2%	0
CCCCN(CC)Cc1ccc(CNC(=S)Nc2cccc(F)c2)o1	-1	-9	-9	34*	-1%	-2
Clc1ccc(-n2cccc2CN2CCOc3ccc(CN4CCOCC4)cc3C2)nc1	.	.	.	.	-1%	.
CCc1ccccc1NC(=O)CN1C(=O)c2cccnc2Oc2ccc(Cl)cc21	-36*	-4	-3	1	-1%	-1
CCCCOc1ccc(/C(O)=C2/C(=O)C(=O)N(Cc3cccnc3)C2c2ccncc2)c(C)c1 (configuration not stated)	-56*	13	-1	0	-4%	1
COc1ccc(CCNC(=O)C(=O)NCC(c2ccc3c(c2)OCO3)N2CCOCC2)cc1OC (configuration not stated)	2	-6	-4	0	-3%	0
CCCC(=O)Nc1ccc2c(c1)Cc1ccccc1-2	-38*	3	-1	3	8%	0
COc1ccccc1NS(=O)(=O)c1ccc(C(=O)NCc2ccncc2)cc1	-26	3	6	-1	-4%	0
